# Measured values reported in PubChem BioAssay (Tox21).
# “And” between values parts separate entries of the source, which are not always exact repeats. Identical values can stand only once. Unmarked numbers belong to inactive results. Records with an inconclusive call do not appear. A call without a number means that no potency is given here. The source made the active and inactive calls. Calls follow the shape of the dose curve; as a rule, active = well fitted curve in the direction sought with a large enough effect in the repeat runs; inconclusive = weak or mixed curves; inactive = no such curve, though single readings can be large; an effect the other way counts as inactive or inconclusive.
# What was measured:
# [1] = Human pregnane X receptor (PXR) small molecule agonists, qHTS cell viability counter screen (AID 1346977); conditions: PXR-Luc HepG2 viability, CellTiter-Fluor, 24 h; series mostly up to 92.4 µM; also: nearly all actives have a fitted effect of over 50% in size
# How it was run: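 PXR-Luc HepG2 cells in medium with 5% charcoal-stripped FBS were pre-incubated 5hr, then exposed to compounds for 24hr at 37C. Viability was read in the same wells by CellTiter-Fluor fluorescence, reagent added after 23hr with a 1hr incubation.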
# [2] = Caspase-3/7 induction in HepG2 cells by small molecules, qHTS assay (AID 1346978); conditions: HepG2 caspase-3/7 activation, Caspase-Glo luminescence, 17 h; series mostly up to 92.4 µM; also: nearly all actives have a fitted effect of over 15% in size
# How it was run: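 Caspase-3/7 induction was measured by Caspase-Glo 3/7 luminescence (30 min, room temperature) after a 17 hr compound exposure of wild-type HepG2 cells seeded at 2,000 per well and pre-incubated 5 hr.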
# [3] = Caspase-3/7 induction in CHO-K1 cells by small molecules, qHTS cell viability counter screen (AID 1346979); conditions: CellTiter-Fluor fluorescence, 17 h; series mostly up to 92.4 µM; also: nearly all actives have a fitted effect of over 35% in size
# How it was run: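 Wild-type CHO-K1 cells were seeded at 1,500 per well, rested 5hr at 37 C, then exposed to compounds in DMSO. After 16hr, CellTiter-Fluor reagent was added and fluorescence read 1hr later as the viability measure.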
# [4] = Caspase-3/7 induction in CHO-K1 cells by small molecules, qHTS assay (AID 1346980); conditions: CHO-K1 caspase-3/7 induction, Caspase-Glo luminescence, 17 h; series mostly up to 92.4 µM; also: nearly all actives have a fitted effect of over 15% in size
# How it was run: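 Luminescent Caspase-Glo 3/7 read (30min, room temperature) quantified apoptosis induction. Cells were wild-type CHO-K1, treated with compound for 17hr at 37 C and 5% CO2.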
# [5] = molecular target: Nuclear receptor subfamily 1 group I member 2 (Rattus norvegicus) (UniProt Q9R1A7); assay: Rat pregnane X receptor (rPXR) activation by small molecules, qHTS assay (AID 1346983); conditions: rPXR luciferase reporter cells, One-Glo luminescence, 24 h; max activation: hits give high values; also: nearly all actives have a fitted effect of over 20% in size
# Sequence of Nuclear receptor subfamily 1 group I member 2 (Rattus norvegicus) (Q9R1A7 whole entry, looked up): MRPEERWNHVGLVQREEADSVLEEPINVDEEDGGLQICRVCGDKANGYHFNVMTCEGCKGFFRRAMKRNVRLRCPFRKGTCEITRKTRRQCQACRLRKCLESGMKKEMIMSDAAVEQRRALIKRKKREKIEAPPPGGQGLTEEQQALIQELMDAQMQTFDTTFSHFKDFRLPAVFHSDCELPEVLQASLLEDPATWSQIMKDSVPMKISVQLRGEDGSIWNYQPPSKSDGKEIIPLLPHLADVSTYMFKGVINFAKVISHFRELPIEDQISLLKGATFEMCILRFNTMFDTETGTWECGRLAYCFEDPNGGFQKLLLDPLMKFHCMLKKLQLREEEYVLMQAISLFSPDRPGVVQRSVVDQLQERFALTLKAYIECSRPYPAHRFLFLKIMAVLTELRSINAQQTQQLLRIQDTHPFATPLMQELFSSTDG
# How it was run: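 Luminescent readout (One-Glo luciferase, 30 min room temperature) followed 24 hr compound treatment at 37 C of rPXR cells plated 2,000 per well and preincubated 5hr; qHTS format with compounds delivered in DMSO.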
# [6] = molecular target: Cytochrome P450 2D6 (Homo sapiens) (UniProt P10635); assay: Cytochrome P450 Family 2 Subfamily D Member 6 (CYP2D6) small molecule antagonists: luciferase reporter qHTS assay (AID 1671196); conditions: P450-Glo CYP2D6 enzyme assay, luciferin luminescence, 1 h; series mostly up to 115 µM; also: nearly all actives have a fitted effect of over 50% in size; also: potency is read from the fitted curve at half-maximal effect
# Sequence of Cytochrome P450 2D6 (Homo sapiens) (P10635 whole entry, looked up): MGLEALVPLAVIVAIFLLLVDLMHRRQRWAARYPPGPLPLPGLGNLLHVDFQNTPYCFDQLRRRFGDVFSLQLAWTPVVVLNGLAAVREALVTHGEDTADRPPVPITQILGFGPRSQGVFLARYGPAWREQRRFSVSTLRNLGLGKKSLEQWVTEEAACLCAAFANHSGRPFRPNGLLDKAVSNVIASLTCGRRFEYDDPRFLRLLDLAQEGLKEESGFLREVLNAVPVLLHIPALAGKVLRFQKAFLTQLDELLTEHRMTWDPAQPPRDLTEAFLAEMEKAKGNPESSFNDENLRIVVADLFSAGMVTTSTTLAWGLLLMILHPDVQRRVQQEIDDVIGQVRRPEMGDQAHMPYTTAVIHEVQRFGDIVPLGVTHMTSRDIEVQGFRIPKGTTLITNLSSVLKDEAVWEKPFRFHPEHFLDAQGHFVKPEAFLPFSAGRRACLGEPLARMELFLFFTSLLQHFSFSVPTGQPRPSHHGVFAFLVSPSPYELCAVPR
# How it was run: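 Cell-free P450-Glo system: CYP2D6 with proluciferin substrate was pre-incubated with compound for 10 min, then reacted with NADPH regeneration for 1 h at room temperature. Luciferin product was detected after 20 min, and data were reported as relative luminescence units.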
# [7] = molecular target: Cytochrome P450 2C19 (Homo sapiens) (UniProt P33261); assay: Cytochrome P450 Family 2 Subfamily C Member 19 (CYP2C19) small molecule antagonists: luciferase reporter qHTS assay (AID 1671197); conditions: P450-Glo CYP2C19 enzyme, luciferin luminescence, 1 h; series mostly up to 115 µM; also: nearly all actives have a fitted effect of over 65% in size; also: potency is read from the fitted curve at half-maximal effect
# Sequence of Cytochrome P450 2C19 (Homo sapiens) (P33261 whole entry, looked up): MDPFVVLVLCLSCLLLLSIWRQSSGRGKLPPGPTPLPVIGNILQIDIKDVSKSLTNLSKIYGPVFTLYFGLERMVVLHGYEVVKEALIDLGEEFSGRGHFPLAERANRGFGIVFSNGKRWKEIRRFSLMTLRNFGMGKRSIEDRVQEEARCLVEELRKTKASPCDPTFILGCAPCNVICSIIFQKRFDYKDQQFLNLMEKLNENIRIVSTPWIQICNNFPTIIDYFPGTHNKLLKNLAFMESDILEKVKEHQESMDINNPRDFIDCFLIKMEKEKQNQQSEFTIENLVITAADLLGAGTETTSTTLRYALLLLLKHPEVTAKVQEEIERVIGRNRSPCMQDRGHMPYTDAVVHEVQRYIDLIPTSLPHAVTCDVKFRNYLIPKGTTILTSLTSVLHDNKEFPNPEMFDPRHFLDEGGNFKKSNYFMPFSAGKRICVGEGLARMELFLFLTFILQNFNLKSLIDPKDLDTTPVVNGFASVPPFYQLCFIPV
# How it was run: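 Quantitative high-throughput screen of the Tox21 library using CYP2C19 with proluciferin substrate. Reaction: NADPH regeneration, 37C, 1 h, after 10 min compound preincubation at room temperature. Readout: luminescence.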
# [8] = molecular target: Cytochrome P450 2C9 (Homo sapiens) (UniProt P11712); assay: Cytochrome P450 Family 2 Subfamily C Member 9 (CYP2C9) small molecule antagonists: luciferase reporter qHTS assay (AID 1671198); conditions: P450-Glo CYP2C9 enzyme assay, luciferin luminescence; series mostly up to 115 µM; also: nearly all actives have a fitted effect of over 50% in size; also: potency is read from the fitted curve at half-maximal effect
# Sequence of Cytochrome P450 2C9 (Homo sapiens) (P11712 whole entry, looked up): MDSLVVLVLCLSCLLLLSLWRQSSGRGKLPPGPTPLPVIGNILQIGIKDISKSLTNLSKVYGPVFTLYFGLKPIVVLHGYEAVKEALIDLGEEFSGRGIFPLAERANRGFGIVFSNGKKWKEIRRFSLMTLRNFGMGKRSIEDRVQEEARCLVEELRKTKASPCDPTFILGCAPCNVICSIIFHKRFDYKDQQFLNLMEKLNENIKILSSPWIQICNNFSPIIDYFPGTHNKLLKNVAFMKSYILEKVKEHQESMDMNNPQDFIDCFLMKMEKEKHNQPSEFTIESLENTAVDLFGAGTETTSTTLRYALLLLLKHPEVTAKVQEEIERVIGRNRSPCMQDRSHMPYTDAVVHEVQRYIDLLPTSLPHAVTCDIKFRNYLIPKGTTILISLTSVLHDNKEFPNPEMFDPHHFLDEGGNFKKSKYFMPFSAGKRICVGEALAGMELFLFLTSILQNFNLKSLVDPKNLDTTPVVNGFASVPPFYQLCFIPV
# How it was run: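 Enzyme-substrate mix preincubated with compound 10 min at room temperature; reaction started with NADPH regeneration solution, 1 h 37C. Luminescent luciferin product read after 20 min detection reagent.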
# [9] = molecular target: Cytochrome P450 1A2 (Homo sapiens) (UniProt P05177); assay: Cytochrome P450 Family 1 Subfamily A Member 2 (CYP1A2) small molecule antagonists: luciferase reporter qHTS assay (AID 1671199); conditions: P450-Glo CYP1A2 enzyme, luciferin luminescence, 1 h; series mostly up to 115 µM; also: nearly all actives have a fitted effect of over 50% in size; also: potency is read from the fitted curve at half-maximal effect
# Sequence of Cytochrome P450 1A2 (Homo sapiens) (P05177 whole entry, looked up): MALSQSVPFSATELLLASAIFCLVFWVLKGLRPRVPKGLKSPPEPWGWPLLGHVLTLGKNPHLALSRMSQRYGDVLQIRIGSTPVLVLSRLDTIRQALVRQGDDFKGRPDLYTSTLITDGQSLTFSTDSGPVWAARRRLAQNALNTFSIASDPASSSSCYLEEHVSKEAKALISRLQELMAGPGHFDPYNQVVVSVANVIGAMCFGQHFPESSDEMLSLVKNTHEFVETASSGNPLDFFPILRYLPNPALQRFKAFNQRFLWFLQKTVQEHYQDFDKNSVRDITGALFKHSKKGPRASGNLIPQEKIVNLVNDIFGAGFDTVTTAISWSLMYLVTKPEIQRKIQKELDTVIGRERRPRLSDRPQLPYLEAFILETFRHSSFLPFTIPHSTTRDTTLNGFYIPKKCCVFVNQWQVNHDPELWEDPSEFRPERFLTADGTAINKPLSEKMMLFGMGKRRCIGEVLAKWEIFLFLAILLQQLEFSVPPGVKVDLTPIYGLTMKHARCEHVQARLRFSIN
# How it was run: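 P450-Glo CYP1A2 enzyme–proluciferin substrate mix with compound 10 min at room temperature, then NADPH regeneration 1 h at room temperature. Luciferin detection reagent added, luminescence read after 20 min; furafylline positive control.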
# [10] = molecular target: Voltage-gated inwardly rectifying potassium channel KCNH2 (Homo sapiens) (UniProt Q12809); assay: Human Ether-a-go-go-Related Gene (hERG) channel small molecule antagonists: fluorescence cell-based qHTS assay (AID 1671200); conditions: hERG-U2OS cells, FluxOR thallium flux fluorescence; series mostly up to 76.8 µM
# Sequence of Voltage-gated inwardly rectifying potassium channel KCNH2 (Homo sapiens) (Q12809 whole entry, looked up): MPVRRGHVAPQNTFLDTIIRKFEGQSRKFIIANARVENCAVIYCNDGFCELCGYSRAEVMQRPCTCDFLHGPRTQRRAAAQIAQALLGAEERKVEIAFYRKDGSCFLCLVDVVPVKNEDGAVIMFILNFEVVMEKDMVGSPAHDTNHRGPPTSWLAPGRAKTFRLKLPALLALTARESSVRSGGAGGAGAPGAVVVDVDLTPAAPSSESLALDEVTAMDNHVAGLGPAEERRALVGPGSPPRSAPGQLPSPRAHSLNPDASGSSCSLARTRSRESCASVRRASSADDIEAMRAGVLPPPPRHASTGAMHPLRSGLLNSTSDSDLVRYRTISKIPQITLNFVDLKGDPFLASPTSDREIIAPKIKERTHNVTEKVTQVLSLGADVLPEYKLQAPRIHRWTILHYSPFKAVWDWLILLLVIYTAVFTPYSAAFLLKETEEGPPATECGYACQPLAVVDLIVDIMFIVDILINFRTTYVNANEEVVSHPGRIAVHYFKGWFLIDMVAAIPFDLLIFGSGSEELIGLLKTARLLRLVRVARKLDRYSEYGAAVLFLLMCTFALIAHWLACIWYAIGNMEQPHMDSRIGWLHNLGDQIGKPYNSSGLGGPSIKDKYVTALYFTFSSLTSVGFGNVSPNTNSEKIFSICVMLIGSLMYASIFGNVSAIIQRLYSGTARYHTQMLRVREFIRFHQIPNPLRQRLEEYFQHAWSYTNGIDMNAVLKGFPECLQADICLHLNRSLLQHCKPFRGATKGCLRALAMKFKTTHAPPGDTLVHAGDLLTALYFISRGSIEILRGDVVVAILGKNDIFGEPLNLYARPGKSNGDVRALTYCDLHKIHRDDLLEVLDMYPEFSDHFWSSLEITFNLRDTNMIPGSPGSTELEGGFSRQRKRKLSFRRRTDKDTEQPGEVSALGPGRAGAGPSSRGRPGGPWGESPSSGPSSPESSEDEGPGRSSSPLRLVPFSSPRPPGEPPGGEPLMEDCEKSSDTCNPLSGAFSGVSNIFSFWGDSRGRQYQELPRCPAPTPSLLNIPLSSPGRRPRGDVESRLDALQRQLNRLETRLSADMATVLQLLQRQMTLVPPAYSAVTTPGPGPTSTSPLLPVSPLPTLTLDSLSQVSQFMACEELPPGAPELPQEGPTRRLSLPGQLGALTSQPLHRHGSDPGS
# How it was run: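 U2OS cells expressing the channel were plated at 1000 cells/well, incubated overnight at 37 C, then loaded with FluxOR II thallium-sensitive dye for 1 h at room temperature in the dark, with a further 10 min at room temperature before stimulation.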
# [11] = Caspase-3/7 induction in HepG2 cells by small molecules, qHTS cell viability counter screen (AID 1346981); conditions: CellTiter-Fluor fluorescence, 17 h; series mostly up to 92.4 µM; also: nearly all actives have a fitted effect of over 30% in size
# How it was run: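 Wild-type HepG2 cells, 2,000/well, settled 5 hr at 37 C, 5% CO2 before compound addition. Viability read by CellTiter-Fluor fluorescence, reagent added after 16 hr compound exposure, then 1 hr at 37C, in the same wells as the caspase read.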
# [12] = molecular target: Nuclear receptor subfamily 1 group I member 2 (Homo sapiens) (UniProt O75469); assay: Human pregnane X receptor (PXR) small molecule agonists, qHTS assay (AID 1346982); conditions: PXR-Luc HepG2, CYP3A4 luciferase reporter, 24 h; series mostly up to 92.4 µM; also: nearly all actives have a fitted effect of over 35% in size; also: potency is read from the fitted curve at half-maximal effect
# Sequence of Nuclear receptor subfamily 1 group I member 2 (Homo sapiens) (O75469 whole entry, looked up): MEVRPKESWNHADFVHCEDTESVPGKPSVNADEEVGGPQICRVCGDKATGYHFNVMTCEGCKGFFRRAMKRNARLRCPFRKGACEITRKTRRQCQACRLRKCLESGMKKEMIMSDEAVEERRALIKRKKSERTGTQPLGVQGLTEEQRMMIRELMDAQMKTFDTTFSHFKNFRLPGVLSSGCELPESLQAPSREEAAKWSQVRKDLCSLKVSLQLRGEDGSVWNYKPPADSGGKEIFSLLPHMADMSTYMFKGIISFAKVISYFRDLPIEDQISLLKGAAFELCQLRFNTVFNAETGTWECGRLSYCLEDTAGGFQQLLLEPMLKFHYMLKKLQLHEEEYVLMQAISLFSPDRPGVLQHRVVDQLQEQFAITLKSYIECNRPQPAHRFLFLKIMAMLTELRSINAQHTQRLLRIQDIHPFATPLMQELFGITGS
# How it was run: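 PXR-Luc HepG2 reporter cells (CYP3A4-driven luciferase) in 5% charcoal-stripped FBS medium, plated 5 h before compound addition, then treated 24 h at 37C. Luciferase read by ONE-Glo luminescence after 30 min at room temperature.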
# [13] = molecular target: Cytochrome P450 3A4 (Homo sapiens) (UniProt P08684); assay: Cytochrome P450 Family 3 Subfamily A Member 4 (CYP3A4) small molecule antagonists: luciferase reporter qHTS assay (AID 1671201); conditions: P450-Glo CYP3A4 enzyme, luciferin luminescence, 1 h; series mostly up to 115 µM; also: nearly all actives have a fitted effect of over 50% in size; also: potency is read from the fitted curve at half-maximal effect
# Sequence of Cytochrome P450 3A4 (Homo sapiens) (P08684 whole entry, looked up): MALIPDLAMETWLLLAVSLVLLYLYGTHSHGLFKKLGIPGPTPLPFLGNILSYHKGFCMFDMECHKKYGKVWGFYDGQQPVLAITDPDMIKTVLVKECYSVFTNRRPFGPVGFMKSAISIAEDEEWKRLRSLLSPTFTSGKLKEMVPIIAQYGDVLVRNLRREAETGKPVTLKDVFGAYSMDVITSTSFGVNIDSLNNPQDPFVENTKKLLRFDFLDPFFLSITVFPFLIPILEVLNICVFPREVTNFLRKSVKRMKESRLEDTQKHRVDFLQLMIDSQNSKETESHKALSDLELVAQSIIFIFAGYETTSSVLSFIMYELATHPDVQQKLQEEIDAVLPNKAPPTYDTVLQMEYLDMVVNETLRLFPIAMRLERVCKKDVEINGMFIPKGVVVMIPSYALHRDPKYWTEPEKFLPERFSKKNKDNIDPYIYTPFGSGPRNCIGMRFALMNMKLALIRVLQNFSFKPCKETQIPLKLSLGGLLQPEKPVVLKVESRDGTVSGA
# How it was run: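 P450-Glo CYP3A4 system with proluciferin substrate; compounds preincubated 10 min RT with enzyme-substrate mix, then NADPH regeneration added for 1 h RT. Detection reagent 20 min, luminescence read as relative luminescence units.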
# [14] = molecular target: Nuclear receptor subfamily 1 group I member 2 (Homo sapiens) (UniProt O75469); assay: CYP3A4 induction through human pregnane X receptor (PXR) by small molecules, qHTS assay (AID 1346984); conditions: DPX-2 HepG2 PXR, CYP3A4-luciferin luminescence, 24 h; series mostly up to 46.1 µM; also: nearly all actives have a fitted effect of over 40% in size
# How it was run: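 DPX-2 HepG2 cells carrying a PXR response element and CYP3A4-promoter luciferase construct, treated with compounds 24 hr at 37C. Then P450-Glo CYP3A4 Luciferin-IPA substrate (3uM final) for 3 hr at 37C, One-Glo added, luminescence read.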
# [15] = molecular target: Nuclear receptor subfamily 1 group I member 2 (Homo sapiens) (UniProt O75469); assay: Human pregnane X receptor (PXR) activation by small molecules, qHTS assay (AID 1346985); conditions: DPX-2 HepG2 CYP3A4-luciferase, 24 h; series mostly up to 38.3 µM; also: nearly all actives have a fitted effect of over 40% in size
# How it was run: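 DPX-2 cells (HepG2 co-transfected with a PXR response element and a CYP3A4-promoter luciferase construct) were seeded at 2,000 per well, rested 5 hr at 37C, then exposed to DMSO-dissolved compounds for 24 hr. Activation was read as luciferase luminescence.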
SMILES,Potency [1],Potency [2],Potency [3],outcome [4],max activation [5],Potency [6],Potency [7],Potency [8],Potency [9],Potency [10],Potency [11],Potency [12],Potency [13],Potency [14],Potency [15]
Nc1ccn([C@H]2CS[C@@H](CO)O2)c(=O)n1,inactive,inactive,inactive,inactive,-3.24% and -0.136%,inactive,inactive,inactive,inactive,inactive,,,,,
Cc1ccc(NC(=O)N(C)C)cc1NC(=O)N(C)C,inactive,inactive,inactive,inactive,,inactive,inactive,,,inactive,,,,,
CC(C)CC(O)CC(C)C,inactive,,inactive,inactive,,inactive,inactive,inactive,inactive,inactive,inactive,inactive,inactive,,
C[C@H](CS)C(=O)N1CCC[C@H]1C(=O)O,inactive,inactive,inactive,inactive,0.201%,,21.9 µM (active),,inactive,inactive,,,inactive,,
CN1C(CSCC(F)(F)F)Nc2cc(Cl)c(S(N)(=O)=O)cc2S1(=O)=O (configuration not stated),inactive,,inactive,inactive,,inactive,inactive,,inactive,,inactive,29.8 µM (active),,,
CC(=O)OC(C)C[N+](C)(C)C (configuration not stated),inactive,,inactive,inactive,-2.41%,inactive,inactive,inactive,,inactive,inactive,inactive,inactive,inactive,inactive
COc1ccc(-n2nc(C(F)F)cc2-c2ccc(S(C)=O)cc2)cc1 (configuration not stated),inactive,inactive,,inactive,,35.6 µM (active),2 µM (active),31.7 µM (active),31.7 µM (active),inactive,inactive,30.6 µM (active),31.7 µM (active),,
CCc1ccc(C)cc1,inactive,,inactive,inactive,,inactive,inactive,inactive,inactive,inactive,inactive,inactive,,,
CC(C)(C(=O)c1cccnc1)c1cccnc1,inactive,,inactive,inactive,-1.51%,,inactive,inactive,inactive,inactive,inactive,inactive,,inactive,inactive
CCCCCCCCCCCC(=O)OCC(O)CO (configuration not stated),inactive,inactive,,inactive,-6.09%,,79.6 µM (active),39.9 µM (active),,inactive,inactive,inactive,,inactive,inactive
